Luciferase inh = blocks purified firefly luciferase enzyme activity; 76,000 compounds, 2.5% hits; Potency, µM (top dose mostly 115 µM), most hits filed as inhibitors; purified P. pyralis luciferase, luminescence, biochemical; further: nearly all actives have a fitted effect of over 65% in size
Target sequence (P08659 whole entry, looked up): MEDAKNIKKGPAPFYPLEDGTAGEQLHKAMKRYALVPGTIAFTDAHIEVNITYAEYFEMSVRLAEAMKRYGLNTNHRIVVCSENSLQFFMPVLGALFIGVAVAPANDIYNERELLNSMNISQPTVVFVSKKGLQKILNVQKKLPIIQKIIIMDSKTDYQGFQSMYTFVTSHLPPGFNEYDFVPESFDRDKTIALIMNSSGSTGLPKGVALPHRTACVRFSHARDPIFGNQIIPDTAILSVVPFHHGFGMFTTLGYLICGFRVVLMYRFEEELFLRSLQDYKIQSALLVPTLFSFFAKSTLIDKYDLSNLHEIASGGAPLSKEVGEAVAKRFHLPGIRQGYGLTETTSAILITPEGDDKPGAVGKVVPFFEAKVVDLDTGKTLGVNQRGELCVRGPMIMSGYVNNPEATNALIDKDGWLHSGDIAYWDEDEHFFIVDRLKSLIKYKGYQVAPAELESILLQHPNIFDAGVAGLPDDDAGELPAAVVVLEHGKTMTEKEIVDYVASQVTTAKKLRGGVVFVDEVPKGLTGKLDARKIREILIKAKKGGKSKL
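Purified 10nM P. pyralis luciferase with 10uM D-luciferin and 10uM ATP in 50mM Tris acetate pH 7.5, 10mM Mg acetate, 0.01% Tween-20, 0.05% BSA. qHTS titration; luminescence read by CCD imager.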
HEK293 tox = cytotoxic compounds in HEK 293 cells; Potency, µM (doses to about 115 µM), for inactives: top-dose activity change, negative = cytotoxicity, actives largely listed as inhibitors; HEK 293 viability, ATP luminescence (CellTiter-Glo), 48-72 h; 94,000 compounds, 6.6% hits; further: nearly all actives have a fitted effect of over 60% in size
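qHTS cytotoxicity; HEK 293, 250 cells/well; compound pinned; 48 or 72 hr, 37 degree Celsius, 5% CO2, 95% humidity; CellTiter-Glo, 10 min RT; luminescence (ATP).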
GPT2 inhibitor = blocks human glutamate pyruvate transaminase 2 | Q8TD30 | AID 1671188 | 100,000 compounds, 0.25% hits | Potency, µM (series often up to 57.7 µM), inactives show at the highest dose activity change, negative = inhibition, actives largely listed as inhibitors | Recombinant GPT2, coupled pyruvate oxidase/HRP Amplex Red fluorescence; further: nearly all actives have a fitted effect of over 60% in size
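Fluorescence read-out: pyruvate from GPT2 turnover coupled to pyruvate oxidase, HRP and Amplex Red (0.2mM ThPP, 0.2U/mL PO and HRP, 50uM Amplex final). Substrates 250uM a-KG, 2mM L-alanine; enzyme 10ng/uL; 30 min RT.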
3T3 cytotox = NIH 3T3 cell cytotoxicity. Potency, µM (highest dose often 96.7 µM), for inactives: at the highest dose activity change, negative = cytotoxicity, usual class: inhibitors. 94,000 compounds, 4.3% hits. NIH 3T3 viability, CellTiter-Glo ATP luminescence, 48-72 h; further: nearly all actives have a fitted effect of over 55% in size
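Mouse fibroblast NIH 3T3 cells, 400 per well, received compound via pintool and were incubated for 48 or 72 hr prior to CellTiter-Glo ATP luminescence measurement.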
hNpr1 antagonist = human Npr1 receptor antagonism. P16066. HEK293 hNpr1 GloSensor cGMP, ANP-stimulated luminescence. Potency, µM (series often up to 46.3 µM), without a hit: top-dose activity change, negative = inhibition, hits mostly inhibitors. 76,000 compounds, 1.6% hits; calls by dose curve; further: nearly all actives have a fitted effect of over 60% in size
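HEK293 cells stably expressing human Npr1 and cGMP GloSensor pGS-40F, loaded 2 h with 2% GloSensor reagent, given compound 30 min at room temperature. Luminescence read before and 20 min after 0.1 nM hNppA.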
Starred values were filed as active, the others as inactive; [ ] = remark or other dose. Sampled rows, rich in hits. Any-hit rate of the full collection: about 10%. Unless noted, the call rests on the fitted dose curve; in most records, active means well fitted curve in the direction sought with a large enough effect; inconclusive means small, poorly fitted or top-dose-only effect, or another doubt; inactive means no such curve, though single readings can be large; an effect the other way counts as inactive or inconclusive. On the % scale 0 is the no-effect control and ±100 the full control effect; potency means the concentration at half of the fitted maximal effect.

For O=C1NCCCCCCN(Cc2ccncc2)[C@@H]2CN(C(=O)C3CCCCC3)CC[C@@H]12 the results were Luciferase inh inactive, HEK293 tox 44.7µM*, GPT2 inhibitor inactive, 3T3 cytotox inconclusive and hNpr1 antagonist 5.0%.
Cc1nn(C)c(C)c1CCC(=O)NCCn1c(C)cnc1C1CC1 was read as HEK293 tox inactive, GPT2 inhibitor inactive and 3T3 cytotox -6.1%.
`O=C(NCCc1cnc[nH]1)C1CC(=O)N(c2n[nH]c3ccccc23)C1` (stereo not given) gave Luciferase inh inactive, HEK293 tox 3.5%, GPT2 inhibitor -3.5%, 3T3 cytotox inactive and hNpr1 antagonist 0.6%.
Screening O=C(c1ccsc1)N1CCc2c(nc3cc(-c4ccccc4Cl)[nH]n3c2=O)C1 returned Luciferase inh 35.5µM*, HEK293 tox -11.8%, GPT2 inhibitor inactive, 3T3 cytotox 39.8µM* and hNpr1 antagonist -12.6%.
`C=CCOc1c(OC)ccc2c1CN(C1CCCC1)C(=O)CCN2CC(O)Cc1ccccc1` (stereo not given) gave HEK293 tox 44.7µM* and 3T3 cytotox inconclusive.
For COc1cccc(CC(=O)Nc2ccc3c(N4CCCCC4)ncnc3c2)c1 the results were Luciferase inh inactive, HEK293 tox 31.6µM*, GPT2 inhibitor -1.9%, 3T3 cytotox inconclusive and hNpr1 antagonist inconclusive.
Screening CC(C)C(=O)NCCC1CCN(C(=O)Nc2cc(F)ccc2F)CC1 returned Luciferase inh inactive, HEK293 tox 4.1%, GPT2 inhibitor -9.2%, 3T3 cytotox -5.2% and hNpr1 antagonist 1.8%.
For CCn1nccc1C(=O)N1CCC(c2noc(COc3ccc(F)cc3)n2)C1 (stereo not given) the results were Luciferase inh inactive, HEK293 tox 44.7µM*, GPT2 inhibitor -15.8%, 3T3 cytotox inconclusive and hNpr1 antagonist -27.8%.
COc1ccc(CNC(=O)C(C)C2CCOCC2)cc1 (stereo not given) was read as Luciferase inh inactive, HEK293 tox 24.8%, GPT2 inhibitor inactive, 3T3 cytotox 0.1% and hNpr1 antagonist 1.0%.
CC(=O)NC1CCN(c2ccnc3ccnn23)C1 (stereo not given) was read as HEK293 tox -11.1%[172 µM], GPT2 inhibitor inactive and 3T3 cytotox -10.0%[138 µM].
Cc1ccc(-c2ccccc2CN2CCC(C(=O)NCC(F)(F)F)CC2)cc1Cl was read as HEK293 tox 50.1µM*, GPT2 inhibitor -0.8% and 3T3 cytotox inconclusive.
`COc1ccc(NC(=O)N2Cc3[nH]cnc3C[C@H]2c2nc(-c3ccc(C)cc3)no2)cc1` gave Luciferase inh 63.1µM*, HEK293 tox inconclusive, GPT2 inhibitor -5.0%[88.5 µM], 3T3 cytotox inconclusive and hNpr1 antagonist inconclusive.
CC(=O)NC1(C)CCN(Cc2ccccc2-c2cccc(C(C)=O)c2)C1 (stereo not given) was read as Luciferase inh inactive, HEK293 tox inconclusive, GPT2 inhibitor inactive, 3T3 cytotox inconclusive and hNpr1 antagonist 1.1%[70.6 µM].
For Fc1cccc(CN2CCNc3cc(Nc4cccnc4)ncc3C2)c1 the results were Luciferase inh 35.5µM*, HEK293 tox inconclusive, GPT2 inhibitor inconclusive, 3T3 cytotox 31.6µM* and hNpr1 antagonist -8.6%[70.6 µM].
Screening O=C(CN1CCOCC1)N1CCNc2cnc(Nc3ccc(-n4ccnc4)cc3)nc2C1 returned Luciferase inh inactive, HEK293 tox inactive, GPT2 inhibitor -3.2%[88.5 µM], 3T3 cytotox 39.8µM* and hNpr1 antagonist -2.4%[70.6 µM].
For O=C(NCCc1ccc(Cl)cc1)c1ccc2nnc(C3CCCC3)n2c1 the results were HEK293 tox inconclusive, GPT2 inhibitor -4.3% and 3T3 cytotox 35.5µM*.
COc1cccc(N2CCN(C(=O)C3CCCN(c4cnc5nccnc5c4)C3)CC2)c1 (stereo not given) was read as Luciferase inh inactive, HEK293 tox 39.8µM*, GPT2 inhibitor inactive, 3T3 cytotox inconclusive and hNpr1 antagonist inconclusive.
`CC(C)c1ccc(NC(=O)N[C@H]2CO[C@H]3[C@@H]2OC[C@H]3OC(=O)Nc2cccc(C(F)(F)F)c2)cc1` gave Luciferase inh inactive, HEK293 tox 28.2µM*, GPT2 inhibitor -10.3%, 3T3 cytotox 25.1µM* and hNpr1 antagonist inconclusive.
`CC(C)c1ccc(CN2CCCC3(CCN(c4ncccc4C(N)=O)C3)C2)cc1` (stereo not given) gave Luciferase inh inactive, HEK293 tox 39.8µM*, GPT2 inhibitor inactive, 3T3 cytotox inconclusive and hNpr1 antagonist -6.5%.
